This is an account of results in publication PMC13494018.

Values without a mark were called inactive. How the calls were made is not given here.

The test concerns the target VTCN1, Q7Z7D3.

Sequence of VTCN1, Q7Z7D3 (Q7Z7D3 whole entry): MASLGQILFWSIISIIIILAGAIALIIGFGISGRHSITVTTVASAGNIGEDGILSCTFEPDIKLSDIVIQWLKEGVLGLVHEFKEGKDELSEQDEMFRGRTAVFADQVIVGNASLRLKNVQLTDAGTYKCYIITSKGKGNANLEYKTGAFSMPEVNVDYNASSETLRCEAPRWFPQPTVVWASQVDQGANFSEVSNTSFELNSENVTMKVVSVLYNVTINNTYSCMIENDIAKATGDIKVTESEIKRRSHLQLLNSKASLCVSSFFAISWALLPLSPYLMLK

B1: design_605_6ebdab39-eaab-4492-afcb-164e20c3b25e_1459_dldesign_0_cycle1_af2pred (protein)
chain: AAEEARKKKLEEFAKKAKEAAKKFSPEYAKKAKEAAKLYEQGKTATPAEAAALAQKARQLLAEAEYEDKK
Take B1: the “binding in a display sort” value was “not found”.

B2: design_605_6ebdab39-eaab-4492-afcb-164e20c3b25e_2056_dldesign_0_cycle1_af2pred (protein)
chain: MKEELLKISEESHQAAAEAQFLAAKNPSVKPLAEEAKKHAKKSIEAAKEGDLEKAKEHYKKVLELKEKAKKE
For the molecule B2, the “binding in a display sort” value was “not found”.

B3: design_605_6ebdab39-eaab-4492-afcb-164e20c3b25e_1473_dldesign_0_cycle1_af2pred (protein)
chain: AKEILDAQMKILDAANEAEKVDPELGKEIREKYKKVAEEGKKLSPEEALKALKAMAEEAEKKAKEAKKEAEKKKLE
With B3, the “binding in a display sort” value is “not found”.

B4: design_605_6ebdab39-eaab-4492-afcb-164e20c3b25e_2126_dldesign_0_cycle1_af2pred (protein)
chain: DELEKYKKEAKEAAKEAIKEAKELGKLIGDEKWAKANQEKIKKIEEKAQKSKDAEVAKKYAEELKKAKEKLKKIKKRAKEALE
As to B4, the “binding in a display sort” value was “not found”.

B5: design_605_6ebdab39-eaab-4492-afcb-164e20c3b25e_737_dldesign_0_cycle1_af2pred (protein)
chain: MEELKEQIKEIKEKAEEILKNKETASLGILAESNAEDAEKLLKAGEADPSTKEKNVAEAKKFLKAAKEYAEKGLELMKKLK
For the molecule B5, the “binding in a display sort” value was “not found”.

B6: design_605_6ebdab39-eaab-4492-afcb-164e20c3b25e_1733_dldesign_0_cycle1_af2pred (protein)
chain: AAEKGKNLAESVKLFSEQALENGKKLGAEALKEAAKRIKKRGDKAVTTIAKDPSAAPYAKEAEAITKDYIKKAEEAAKKAK
For the molecule B6, the “binding in a display sort” value is “not found”.

B7: design_605_6ebdab39-eaab-4492-afcb-164e20c3b25e_2390_dldesign_0_cycle1_af2pred (protein)
chain: AAEKLKEKVEKIKKEAEEKAKKAKTKEEAAKIYREGAEKIRKLATEALKKDPSVEPAVKYGSKVAAELREKAAELDVLANRE
With B7, the “binding in a display sort” value is “not found”.

B8: design_605_6ebdab39-eaab-4492-afcb-164e20c3b25e_1837_dldesign_0_cycle1_af2pred (protein)
chain: MDKEKIKKKLYKELSEAAKKGAMAVFDVVDKAYDEGTAELAKEAAEEVAKETTPEEAKAMRAGARYLEAATA
In the case of B8, the “binding in a display sort” value is “not found”.

B9: design_605_6ebdab39-eaab-4492-afcb-164e20c3b25e_2228_dldesign_0_cycle1_af2pred (protein)
chain: SALAERARALRAAARAEAAADPENAAAIARAGARELRALYRENRDRITPEERATISAAAADLYELAAEAEAE
B9: the “binding in a display sort” value is “not found”.

B10: design_605_6ebdab39-eaab-4492-afcb-164e20c3b25e_1516_dldesign_0_cycle1_af2pred (protein)
chain: EKEKEAKEIIEKARKALKEARKKLKAKGATPEQAKKMQEARELAAEADYLAKKDPKKGKEIAEKAIELAKKAAE
In the case of B10, the “binding in a display sort” value is “not found”.

B11: design_605_6ebdab39-eaab-4492-afcb-164e20c3b25e_778_dldesign_0_cycle1_af2pred (protein)
chain: EVKELIKKAKELIEKAEKLTKSGEKLEEGEKAAEEAKKVVEEAKKVAKDSTPEEKFAVAEALAELRNVEREIKKAKEEK
B11: the “binding in a display sort” value is “not found”.

B12: design_605_6ebdab39-eaab-4492-afcb-164e20c3b25e_2299_dldesign_0_cycle1_af2pred (protein)
chain: ELEELKKKHEAYEEYLKAIAYYEQSKLSKSLAEEAKQKAAEHINKANKLLGKEELSLEEAVKEAEKLDENASEIVKKLVETKKKIEEL
Consider B12, for which the “binding in a display sort” value is “not found”.

B13: design_605_6ebdab39-eaab-4492-afcb-164e20c3b25e_883_dldesign_0_cycle1_af2pred (protein)
chain: DAEIQAILEQAKKALKAAKESLEKGKKYEEEGKKNLAEAYYEHAIHNAEQAIKLAEQNIAAGGKPEEAQKIKDEAKKVKEEAKG
Regarding B13, the “binding in a display sort” value was “not found”.

B14: design_605_6ebdab39-eaab-4492-afcb-164e20c3b25e_1493_dldesign_0_cycle1_af2pred (protein)
chain: TIEKNVALAEKLAERAKEVAKKAAADPNKKEAAKLAKKAAELAKEAAALAKEGKIAEGAKKMHEARELLAEAEHLLRK
B14: the “binding in a display sort” value is “not found”.

B15: design_605_6ebdab39-eaab-4492-afcb-164e20c3b25e_1884_dldesign_0_cycle1_af2pred (protein)
chain: NKKKEEAAKLAKESLAKAKEIADYAVANKDTINKAEATALATEAASYAAEALGYAAFAGKEEYEKMKKEFKEIREKMKAVLDAI
B15: the “binding in a display sort” value is “not found”.

B16: design_605_6ebdab39-eaab-4492-afcb-164e20c3b25e_2187_dldesign_0_cycle1_af2pred (protein)
chain: SAAKEEAKKEAEKLKEKVKKLKKELEENKDNKEKAKKIAKEAREVIREARELGKKYASFKEVHKELSEAAAEAAEVRAEADLYAS
B16: the “binding in a display sort” value is “not found”.

B17: design_605_6ebdab39-eaab-4492-afcb-164e20c3b25e_1481_dldesign_0_cycle1_af2pred (protein)
chain: SEVEEAIKKIKDTAAKATAAAIAAAAVDPTLGANVAADGQAKLTELAWEYSKKYPEHKEEIEKTRKEERKAMRDAVGAAIAAVA
Regarding B17, the “binding in a display sort” value was “not found”.

B18: design_605_6ebdab39-eaab-4492-afcb-164e20c3b25e_904_dldesign_0_cycle1_af2pred (protein)
chain: AEAEKKAKEGKEKMEAGKKKLAEAKKTGSAELAKEAAKLFKEAGKLFAAVPEQQANAAEAAKLAHEAYELAAEARAK
As for B18, the “binding in a display sort” value was “not found”.

B19: design_605_6ebdab39-eaab-4492-afcb-164e20c3b25e_2239_dldesign_0_cycle1_af2pred (protein)
chain: GEKEKYAEEIKKIAKELKALGTPEGEKGAKVAERLSKQAKKTKKAEHAKGYLDIAKDIEKQAKALIAAKQ
As to B19, the “binding in a display sort” value is “not found”.

B20: design_605_6ebdab39-eaab-4492-afcb-164e20c3b25e_1133_dldesign_0_cycle1_af2pred (protein)
chain: NAAEIAAAKAALAEARAAFEAAGAALVAADPSYAPQVAKALARIDKLEADGKANPALAAEYYQLATDIAEDQAANAKKLLAAIT
As for B20, the “binding in a display sort” value is “not found”.

B21: design_605_6ebdab39-eaab-4492-afcb-164e20c3b25e_1408_dldesign_0_cycle1_af2pred (protein)
chain: AEEEEKIKKKAKEIVDTIVKAAKEGLEKARKTAAELAKKYGMKTEDAALVRSLAVKTAKEGGKYYEDAVEAAVEGIKE
Turning to B21, the “binding in a display sort” value is “not found”.

B22: design_605_6ebdab39-eaab-4492-afcb-164e20c3b25e_1749_dldesign_0_cycle1_af2pred (protein)
chain: MTPEELRKAEVEALIKKASEAMGEARFYANYAKLTGDKEAAKKAAEAAKKAIEYLTAAAALSTDPAVKARAKAAAERAKKLAKEALE
Consider B22, for which the “binding in a display sort” value is “not found”.

B23: design_605_6ebdab39-eaab-4492-afcb-164e20c3b25e_758_dldesign_0_cycle1_af2pred (protein)
chain: SEYFKEAVDVASKIVRAYHALAAVFPETAAQLEADGDAKVDKVMAAAELAEKDPEKGKAELEKQKAEAEKIKAEADKAAAAAR
In the case of B23, the “binding in a display sort” value is “not found”.

B24: design_605_6ebdab39-eaab-4492-afcb-164e20c3b25e_1941_dldesign_0_cycle1_af2pred (protein)
chain: AAAEEKAAEEEMKKLGEKNVEKVKKAAKKGAEEAEKAVKEAFKDFEKAAKTPASINVGQKAREEMLGIAAEARIKE
In the case of B24, the “binding in a display sort” value is “not found”.

B25: design_605_6ebdab39-eaab-4492-afcb-164e20c3b25e_2016_dldesign_0_cycle1_af2pred (protein)
chain: KAEEEAKKAVEFLLALGKEHPAGAEYAEKAAKAIENGEDIGTAMAYAWAAGQAVGDAALADKAMDKVAEAHMARK
Consider B25, for which the “binding in a display sort” value is “not found”.

B26: design_605_6ebdab39-eaab-4492-afcb-164e20c3b25e_1234_dldesign_0_cycle1_af2pred (protein)
chain: SGVKETAIEVAEDAKKAAEEAEKLAKEKPEFAKELKKVAEKAKKAAKKALEGAKKSEEEARKATAEAATALALAENVIDTVKLA
Take B26: the “binding in a display sort” value is “not found”.

B27: design_605_6ebdab39-eaab-4492-afcb-164e20c3b25e_1415_dldesign_0_cycle1_af2pred (protein)
chain: AAKLEAKMKAMDMAVEAGEADAEDEEKGKEKLEELKKMVEEIAKEIGEEAGESAWRIAMDVYEHTVKMKK
Take B27: the “binding in a display sort” value was “not found”.

B28: design_605_6ebdab39-eaab-4492-afcb-164e20c3b25e_1965_dldesign_0_cycle1_af2pred (protein)
chain: VAKSYAEAAKDYTAATEAFTTAATLGADAGVATAKAKLDPGLASIVSTTIKANDAAARAAGAKRWAKRAEKYKAAAEKAAA
In the case of B28, the “binding in a display sort” value was “not found”.

B29: design_605_6ebdab39-eaab-4492-afcb-164e20c3b25e_1054_dldesign_0_cycle1_af2pred (protein)
chain: DVTEKAKKAAEEALKADAETAAKLLSEAAKLAVEAGDSEGMHIIRQAISEMDFAGKKEGAAKARAAAAAAVRARQAALAA
Regarding B29, the “binding in a display sort” value is “not found”.

B30: design_605_6ebdab39-eaab-4492-afcb-164e20c3b25e_1027_dldesign_0_cycle1_af2pred (protein)
chain: ALEEAKKKIEEAEKRASKRLDEVAAKVSPEEAKKLEEAKKELKEKTEKAKKLSPEEAIKLAAEAAAKAYEAAAEARAKE
For the molecule B30, the “binding in a display sort” value was “not found”.

B31: design_605_6ebdab39-eaab-4492-afcb-164e20c3b25e_1926_dldesign_0_cycle1_af2pred (protein)
chain: SPAEERRAKATAYAARVAKEDPEFALELIREAAKADPETATEVVKAMTEAATKAAAEVDPEKAKELKEKGEAILKEVEKA
Turning to B31, the “binding in a display sort” value is “not found”.

B32: design_605_6ebdab39-eaab-4492-afcb-164e20c3b25e_799_dldesign_0_cycle1_af2pred (protein)
chain: GEKEKLKKEAEELEKKAKELEKKAEEKFKKNIKKGSKALSYVEQAKNAAKVAKKYAEEGKVEEAKKALEKAKEYLKKAKEYVEE
As to B32, the “binding in a display sort” value was “not found”.

B33: design_605_6ebdab39-eaab-4492-afcb-164e20c3b25e_768_dldesign_0_cycle1_af2pred (protein)
chain: DIAKLAEKAAKALKKAAEEGLEALAKAAALVQEARAEAKFKGLKEVAELLEKALKLAREAGKTEDEEERKALAEKAAKYAEEAAKKAK
Take B33: the “binding in a display sort” value is “not found”.

B34: design_605_6ebdab39-eaab-4492-afcb-164e20c3b25e_1026_dldesign_0_cycle1_af2pred (protein)
chain: AEKEETEEKAKEVLKKAEEAAEKILKKDPKKAQEVYRIIFLGESKRLAGDYEEALKLYEEALKKAEELNKEL
Regarding B34, the “binding in a display sort” value is “not found”.

B35: design_605_6ebdab39-eaab-4492-afcb-164e20c3b25e_858_dldesign_0_cycle1_af2pred (protein)
chain: ALEEFKKLLQKLIDLTAAVPEAAKAREELENGTPREALKAAIKAAKAKAAADPSVAPELEKLVHELSQAAAEAELELKK
As for B35, the “binding in a display sort” value was “not found”.

B36: design_605_6ebdab39-eaab-4492-afcb-164e20c3b25e_2348_dldesign_0_cycle1_af2pred (protein)
chain: DPALEEAKKHAEELAAKLSPDLAKEFKEFADFVLANAEKVITANKDNPEKRKEAGEQAKKVISSAAEAAIKLDK
Regarding B36, the “binding in a display sort” value is “not found”.

B37: design_605_6ebdab39-eaab-4492-afcb-164e20c3b25e_2341_dldesign_0_cycle1_af2pred (protein)
chain: LTDEELKEIAKKVAEEAGEKALKLLREGKSIMEAADAADELVKTVEFLPQEYFLYAAKLAAEKVAEAGREVIEERKREEA
For B37, the “binding in a display sort” value is “not found”.

B38: design_605_6ebdab39-eaab-4492-afcb-164e20c3b25e_1042_dldesign_0_cycle1_af2pred (protein)
chain: ELEKLAKKAEDAAAVLKNSKARAHALSAALQLEAGNKELAKKSATAAAAVLDANPDITPEEEKARDALKEIADWLA
For the molecule B38, the “binding in a display sort” value was “not found”.
